From PubChem BioAssay (EPA / NIEHS)
Records with an inconclusive call do not appear. Active and inactive are the calls of the source. How the source made its calls, unless noted: active means hit-call score of the fitted dose curve at least 0.9, where 1 is the maximum; inconclusive means response in the unintended direction; inactive means score below 0.9.

Assays:
[1] = IUF_NPC5_oligodendrocyte_differentiation_120hr: Leibniz Research Institute for Environmental Medicine (IUF) 120-hour Oligodendrocyte Differentiation Assay (NPC5) (AID 2284304);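 further: primary human fetal neural progenitor spheres plated to migrate and differentiate; share of O4-positive cells among Hoechst nuclei found by CNN image analysis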
In short: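 After plating on poly-D-lysine/laminin, fetal-derived hNPC spheres differentiated for 120 h at 37C in compound-containing N2 medium, refreshed by half on day 3. O4 immunostaining over Hoechst nuclei in the migration zone gave oligodendrocyte percentage relative to DMSO.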

[2] = IUF_NPC4_neurite_area_120hr: Leibniz Research Institute for Environmental Medicine (IUF) 120-hour Neuronal Morphology Assay for Neurite Area (NPC4) (AID 2284305)
In short: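 Human fetal cortex-derived neural progenitor spheres (0.3 mm, GW 16-19) plated on poly-D-lysine/laminin in N2 differentiation medium and exposed from day 0 for 120 h across 7 concentrations plus solvent control. Neurite area is mean pixel area per TUBB3-positive neuron via skeletonization, analysed relative to DMSO.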

[3] = IUF_NPC2-5_cytotoxicity_72hr: Cytotoxicity Assessment at 72 hours in the Leibniz Research Institute for Environmental Medicine (IUF) Neural Progenitor Cell Migration and Differentiation Assay for Cytotoxicity (NPC2-5) (AID 2284306);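 further: LDH release into supernatant measured by resorufin fluorescence marking membrane damage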
In short: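 Human fetal (GW 16-19) neural progenitor spheres, 0.3 mm, plated on poly-D-lysine/laminin in N2 differentiation medium and exposed from day 0 to 7 concentrations plus solvent control (DMSO ≤0.1%). LDH-dependent resazurin-to-resorufin fluorescence in supernatant at 72 h.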

[4] = IUF_NPC2-5_cytotoxicity_120hr: Cytotoxicity Assessment at 120 hours in the Leibniz Research Institute for Environmental Medicine (IUF) Neural Progenitor Cell Migration and Differentiation Assay (NPC2-5) (AID 2284307);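 on AC50: LDH released into supernatant as membrane damage marker via resorufin fluorescence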
In short: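 Membrane-integrity loss is quantified by LDH in supernatant after five days of exposure of migrating, differentiating human fetal NPC spheres; seven serially diluted concentrations are tested with DMSO kept at or below 0.1%.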

[5] = IUF_NPC2-5_cell_number_120hr: Cell Number Assessment at 120 hours in the Leibniz Research Institute for Environmental Medicine (IUF) Neural Progenitor Cell Migration and Differentiation Assay (NPC2-5) (AID 2284308; active means hit-call score of the fitted dose curve at least 0.9, where 1 is the maximum; inactive means score below 0.9;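 further: count of Hoechst-stained nuclei in migration zone around plated human neural progenitor spheres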)
In short: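 Seven-point serial dilutions plus solvent control were applied to plated 0.3 mm hNPC spheres at differentiation start, with medium half-replaced at day 3. Nuclei positive for Hoechst in the migration zone were enumerated at 120 h.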

[6] = IUF_NPC2-5_viability_120hr: Viability Assessment at 120 hours in the Leibniz Research Institute for Environmental Medicine (IUF) Neural Progenitor Cell Migration and Differentiation Assay (NPC2-5) (AID 2284312; active means hit-call score of the fitted dose curve at least 0.9, where 1 is the maximum; inactive means score below 0.9)
In short: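 Human fetal (GW 16-19) neural progenitor spheres of 0.3 mm were plated on poly-D-lysine/laminin in N2 differentiation medium and exposed from day 0 for 120 h, with half-medium refresh at day 3. Viability was read as alamar blue resazurin-to-resorufin fluorescence against DMSO.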

[7] = VALA_TUBIPS_Agonist_TubuleLength: VALA Sciences human iPS-derived Endothelial Tubule Formation (TUBIPS) Agonism Assay (AID 2284311)
In short: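 Human iPS-derived endothelial cells were exposed to compound for 72 h. Tubule formation was imaged by high-content fluorescence and scored as gain of signal relative to DMSO vehicle (agonist mode).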

[8] = VALA_TUBIPS_Antagonist_TubuleLength: VALA Sciences human iPS-derived Endothelial Tubule Formation (TUBIPS) Antagonist Assay (AID 2284313)
In short: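 Cells grown 3 days with 10 ng/ml VEGF, then exposed to compounds in VEGF medium for another 3 days. After fixation, nuclear stain and CD31 immunofluorescence imaging gave mean total tubule length against 0.1% DMSO; suramin (100 uM) inhibition control.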

[9] = VALA_MIGHUV2_Bcatenin: VALA Sciences human Umbilical Vein Endothelial Cell Migration (MIGHUV) Assay, Nuclear Translocation of beta-Catenin after Recovery (AID 2284315)
In short: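 HUVEC (4000 cells/well) scratch-wounded, dosed within 30 min over 6 concentrations in triplicate, recovered 24 h. After fixation, Hoechst and anti-beta-catenin immunofluorescence imaged for nuclear CTNB. Gain of signal versus 0.1% DMSO.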

[10] = read-out: CD69, CD69 (gene 969); assay: BSK_LPS_CD69: BioMAP Diversity Plus: LPS Assay for CD69 Biomarker Activity (AID 2284303; active means hit-call score of the fitted dose curve at least 0.9, where 1 is the maximum; inactive means score below 0.9); details: primary human HUVEC with PBMC
In short: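 Human umbilical vein endothelial cells co-cultured with PBMC under LPS stimulation, chemical exposure 24 h; cell-surface CD69 measured by ELISA and fitted in the positive direction versus DMSO.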

**Q.** Which results are given for `O=S1OC[C@@H]2[C@H](CO1)[C@]1(Cl)C(Cl)=C(Cl)[C@@]2(Cl)C1(Cl)Cl` (stereo partly drawn)?
**A.** AC50 [1]: 0.789 µM (active); outcome [2]: inactive; outcome [3]: inactive; outcome [4]: inactive; outcome [5]: inactive; outcome [6]: inactive

**Q.** Which results are given for `CS(=O)(=O)c1ccc(C(=O)C2C(=O)CCCC2=O)c(Cl)c1COCC(F)(F)F`?
**A.** outcome [1]: inactive; outcome [2]: inactive; outcome [3]: inactive; outcome [4]: inactive; outcome [5]: inactive; outcome [6]: inactive

**Q.** Which AC50 [1] does the source give for `Cc1ccccc1OP(=O)(Oc1ccccc1C)Oc1ccccc1C` here?
**A.** 6.47 µM (active)

**Q.** And the outcome [2]?
**A.** inactive

**Q.** And the outcome [3]?
**A.** inactive

**Q.** And the outcome [5]?
**A.** inactive

**Q.** What about the outcome [6] of the same molecule?
**A.** inactive

**Q.** Which AC50 [1] does the source give for `Cc1cc(C(F)(C(F)(F)F)C(F)(F)F)ccc1NC(=O)c1cccc(I)c1C(=O)NC(C)(C)CS(C)(=O)=O` here?
**A.** 4.22 µM (active)

**Q.** And the outcome [2]?
**A.** inactive

**Q.** And the outcome [3]?
**A.** inactive

**Q.** And the AC50 [4]?
**A.** 1.5 µM (active)

**Q.** What about the outcome [5] of the same molecule?
**A.** inactive

**Q.** What about the outcome [6] of the same molecule?
**A.** inactive

**Q.** Which AC50 [1] does the source give for `CC1(C)[C@H](C(=O)O[C@H](C#N)c2cccc(Oc3ccccc3)c2)[C@@H]1/C=C(\Cl)C(F)(F)F` here?
**A.** 0.983 µM (active)

**Q.** And the outcome [2]?
**A.** inactive

**Q.** And the outcome [3]?
**A.** inactive

**Q.** What about the outcome [4] of the same molecule?
**A.** inactive

**Q.** And the AC50 [5]?
**A.** 0.586 µM (active)

**Q.** And the outcome [6]?
**A.** inactive

**Q.** For `Nc1ncn[nH]1`, which outcome [7] is on record?
**A.** inactive

**Q.** What about the outcome [8] of the same molecule?
**A.** inactive

**Q.** What about the outcome [9] of the same molecule?
**A.** inactive

**Q.** For `OC(Cc1ccccc1Cl)(Cn1[nH]cnc1=S)C1(Cl)CC1` (stereo not drawn), which AC50 [1] is on record?
**A.** 0.507 µM (active)

**Q.** What about the AC50 [2] of the same molecule?
**A.** 40.3 µM (active)

**Q.** What about the outcome [3] of the same molecule?
**A.** inactive

**Q.** And the AC50 [4]?
**A.** 126 µM (active)

**Q.** What about the outcome [5] of the same molecule?
**A.** inactive

**Q.** And the AC50 [6]?
**A.** 35.8 µM (active)

**Q.** Which outcome [2] does the source give for `CNC(=O)CSP(=O)(OC)OC` here?
**A.** inactive

**Q.** What about the outcome [3] of the same molecule?
**A.** inactive

**Q.** And the outcome [4]?
**A.** inactive

**Q.** What about the outcome [5] of the same molecule?
**A.** inactive

**Q.** And the outcome [6]?
**A.** inactive

**Q.** What does the source list for `CCOCn1c(-c2ccc(Cl)cc2)c(C#N)c(Br)c1C(F)(F)F`?
**A.** AC50 [1]: 5.56 µM (active); AC50 [2]: 13.4 µM (active); AC50 [3]: 50 µM (active); AC50 [4]: 41.7 µM (active); AC50 [5]: 84.8 µM (active); outcome [6]: inactive

**Q.** What does the source list for `CC(C)[C@@H](Nc1ccc(C(F)(F)F)cc1Cl)C(=O)OC(C#N)c1cccc(Oc2ccccc2)c1` (stereo partly drawn)?
**A.** AC50 [1]: 3.8 µM (active); outcome [2]: inactive; outcome [3]: inactive; outcome [4]: inactive; outcome [5]: inactive; outcome [6]: inactive

**Q.** Which outcome [10] does the source give for `OCCCCO` here?
**A.** inactive

**Q.** For `O=C(Cc1ccccc1)OCCc1ccccc1`, which outcome [10] is on record?
**A.** inactive

**Q.** For `CCCCOC(=O)COC(=O)c1ccccc1C(=O)OCCCC`, which outcome [10] is on record?
**A.** inactive
